Experimental data taken from PubChem BioAssay AID1159580 (chemical genetic matrix, 2015).
The whole screen tested about 5,500 compounds, of which about 2,000 (36%) were called active. Not shown: some 18% with an inconclusive outcome. Cut-off read from the data, not from the text of the source: active = normalized growth mostly below about 0.91 (no sharp cut-off); inconclusive = no clear call, values can overlap the other calls; inactive = mostly above about 0.92. The list shows a part of the results.

Assay: chemical genetic growth profiling, strain panel (AID 1159580);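 note: tested at 20 µM; growth read once vehicle control cultures reached saturation at 30 °C; 1 = growth at the plate median or of vehicle wells; lower values mean less growth of the strain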
Settings: S. cerevisiae deletion strains, growth OD

Measured: normalized growth

CCCCCN=C(N)N/N=C\c1c[nH]c2ccc(OC)cc12
inactive: locus YAL013W, strain DEP1, stronger effect = lower value 1.01 | locus YAL021C, strain ccr4, stronger effect = lower value 0.985 | locus YAL026C, strain drs2, stronger effect = lower value 0.928 | locus YAL030W, strain snc1, stronger effect = lower value 1.01 | locus YBL061C, strain skt5, stronger effect = lower value 1.01 | locus YBR009C, strain hhf1, stronger effect = lower value 0.985 | locus YBR021W, strain FUR4, stronger effect = lower value 0.989 | locus YBR023C, strain chs3, stronger effect = lower value 0.988 | locus YBR171W, strain sec66, stronger effect = lower value 1.03 | locus YBR229C, strain ROT2, stronger effect = lower value 1 | locus YBR231C, strain swc5, stronger effect = lower value 1 | locus YBR279W, strain paf1, stronger effect = lower value 1.01 | locus YCL011C, strain gbp2, stronger effect = lower value 1 | locus YCL016C, strain dcc1, stronger effect = lower value 0.985 | locus YCL029C, strain bik1, stronger effect = lower value 1.03 | locus YCL069W, strain vba3, stronger effect = lower value 1.02 | locus YCR088W, strain abp1, stronger effect = lower value 1.02 | locus YDL005C, strain med2, stronger effect = lower value 1.01 | locus YDL035C, strain GPR1, stronger effect = lower value 0.989 | locus YDL040C, strain nat1, stronger effect = lower value 0.998 | locus YDL074C, strain BRE1, stronger effect = lower value 1.01 | locus YDL101C, strain DUN1, stronger effect = lower value 1.01 | locus YDL134C, strain PPH21, stronger effect = lower value 0.997 | locus YDL185W, strain tfp1, stronger effect = lower value 1.06 | locus YDL192W, strain arf1, stronger effect = lower value 1.03 | locus YDR001C, strain nth1, stronger effect = lower value 1.01 | locus YDR069C, strain doa4, stronger effect = lower value 1.02 | locus YDR101C, strain arx1, stronger effect = lower value 1.02 | locus YDR137W, strain rgp1, stronger effect = lower value 1.07 | locus YDR150W, strain NUM1, stronger effect = lower value 1.02 | locus YDR159W, strain sac3, stronger effect = lower value 0.965 | locus YDR162C, strain NBP2, stronger effect = lower value 0.993 | locus YDR195W, strain ref2 1.01 | locus YDR297W, strain sur2, stronger effect = lower value 1 | locus YDR318W, strain mcm21, stronger effect = lower value 1.02 | locus YDR334W, strain swr1, stronger effect = lower value 1.01 | locus YDR335W, strain msn5, stronger effect = lower value 1.01 | locus YDR388W, stronger effect = lower value 1.03 | locus YDR392W, strain spt3, stronger effect = lower value 0.911 | locus YDR502C, strain sam2, stronger effect = lower value 1 | locus YEL003W, strain gim4, stronger effect = lower value 1.01 | locus YEL037C, strain rad23, stronger effect = lower value 1.01 | locus YEL061C, strain CIN8 (second series), stronger effect = lower value 1.01 | locus YEL061C, strain CIN8, stronger effect = lower value 0.994 | locus YER015W, strain faa2, stronger effect = lower value 0.982 | locus YER016W, strain bim1, stronger effect = lower value 1 | locus YER110C, stronger effect = lower value 1.05 | locus YER111C, strain swi4, stronger effect = lower value 1.02 | locus YER155C, strain BEM2 (second series), stronger effect = lower value 0.968 | locus YER155C, strain BEM2, stronger effect = lower value 1.01 | locus YER167W, strain BCK2, stronger effect = lower value 1.01 | locus YFR010W, strain ubp6, stronger effect = lower value 1.03 | locus YGL078C, strain dbp3, stronger effect = lower value 1.02 | locus YGL086W, strain mad1, stronger effect = lower value 1.01 | locus YGL167C, strain pmr1, stronger effect = lower value 1.01 | locus YGL173C, strain kem1, stronger effect = lower value 1.01 | locus YGL227W, strain vid30, stronger effect = lower value 1.02 | locus YGL240W, strain doc1, stronger effect = lower value 1.01 | locus YGL248W, strain PDE1, stronger effect = lower value 1 | locus YGL253W, strain hxk2, stronger effect = lower value 1.03 | locus YGR078C, strain PAC10, stronger effect = lower value 1.02 | locus YGR135W, strain pre9, stronger effect = lower value 1.02 | locus YGR229C, strain SMI1, stronger effect = lower value 0.997 | locus YGR252W, strain gcn5, stronger effect = lower value 1.01 | locus YHR013C, strain ard1, stronger effect = lower value 1.03 | locus YHR027C, strain rpn1, stronger effect = lower value 1 | locus YHR030C, strain SLT2, stronger effect = lower value 1.01 | locus YHR079C, strain IRE1 (second series), stronger effect = lower value 1.01 | locus YHR094C, strain hxt1, stronger effect = lower value 1.02 | locus YHR129C, strain ARP1, stronger effect = lower value 0.999 | locus YHR142W, strain chs7, stronger effect = lower value 0.993 | locus YHR200W, strain rpn10, stronger effect = lower value 1.04 | locus YIL066C, strain RNR3, stronger effect = lower value 0.996 | locus YIL073C, strain SPO22, stronger effect = lower value 1.02 | locus YIL125W, strain kgd1, stronger effect = lower value 1.01 | locus YIR030C, strain dcg1, stronger effect = lower value 1.02 | locus YJL092W, strain hpr5, stronger effect = lower value 1.01 | locus YJL095W, strain BCK1 (second series), stronger effect = lower value 1.01 | locus YJL095W, strain BCK1, stronger effect = lower value 0.987 | locus YJL115W, strain asf1, stronger effect = lower value 1 | locus YJL129C, strain trk1, stronger effect = lower value 1.02 | locus YJL134W, strain LCB3, stronger effect = lower value 1.01 | locus YJL154C, strain vps35, stronger effect = lower value 1.01 | locus YJL164C, strain tpk1, stronger effect = lower value 0.978 | locus YJL166W, strain qcr8, stronger effect = lower value 1.02 | locus YJL168C, strain set2, stronger effect = lower value 1.02 | locus YJL187C, strain SWE1 (second series), stronger effect = lower value 1 | locus YJL187C, strain SWE1, stronger effect = lower value 1
